This note sets out measurements from PubChem BioAssay (NCATS).

Inconclusive results are not listed. A number with no mark means an inactive call. The source made the active and inactive calls. Calls come from the whole dose curve; as a rule, active = well fitted cell-killing curve with a large enough effect; inconclusive = small, poorly fitted or top-dose-only effect, or effect the other way; inactive = flat fitted curve, though single readings scatter.
% is set by controls: 0 for no effect and ±100 for the full control effect; potency is the fitted concentration of half-maximal effect.

The subject of the assay is OV90. The assay is described as follows: Primary qHTS to identify gynecologic anti-cancer compounds using libraries of approved drugs and bioactive compounds (AID 1345084). Note: nearly all actives have a fitted effect of over 55% in size. The conditions noted are these: Gynecologic cancer cell panel viability, ATPlite luminescence, 48 h; series mostly up to 57.5 µM; activity change, negative = cytotoxicity: at the top concentration. The essentials:
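Five-concentration response, 48 h; readout is ATP-driven luciferase luminescence.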
`C=C(C)C(=O)OC1CC(CO)CCC/C(CO)=C/C2OC(=O)C(=C)C21` (centres undefined): the “activity change, negative = cytotoxicity” value was -26.4% [at 38.5 µM].
Still for that read-out and setting: the figure for `CC1=C(C(=O)OC2CCCCC2)C(c2ccc([N+](=O)[O-])cc2)C2=C(CC(C)(C)CC2=O)N1` (centres undefined) is -0.675%.
Take `CC1(C)CC[C@]2(C(=O)O[C@@H]3O[C@H](CO)[C@@H](O)[C@H](O)[C@H]3O)CC[C@]3(C)C(=CCC4[C@@]5(C)CC[C@H](O[C@@H]6O[C@H](C(=O)O)[C@H](O)[C@H](O)[C@H]6O)C(C)(C)C5CC[C@]43C)[C@@H]2C1` (some centres undefined): the “activity change, negative = cytotoxicity” value was 7.91% [at 25.3 µM].
Take `O=C(Nc1ccc(-c2ccnc(Nc3ccc(N4CCOCC4)cc3)n2)cc1)C1CCCN1` (centres undefined): the “activity change, negative = cytotoxicity” value was -2.57%.
Same read-out and setting: in the case of `C=C[C@H](/C=C\c1ccc(O)cc1)c1ccc(O)cc1` it was -5%; in that of `C=C1C(=O)O[C@H]2/C=C(/C)[C@@H](OC(C)=O)C/C=C(\C)C[C@@H](OC(=O)/C(=C/C)COC(=O)/C(=C/C)CO)[C@@H]12`, -1.22% [at 25.3 µM].
Take `CNc1cccc(CCOc2ccc3c(c2)CN(CC(F)(F)F)C(=O)[C@H](CC(=O)O)C3)n1`: the “activity change, negative = cytotoxicity” value was -42.5%.
Still for that read-out and setting: the figure for `C=C1C(=O)O[C@@H]2C[C@@]3(C)CCCC(=C)[C@]3(O)C[C@H]12` is -19.6%.
Still for that read-out and setting: in the case of `O=C(O)CCc1nccc2c1[nH]c1ccccc12` it was 6.06%; in that of `CCNc1nc(Nc2cc(F)c(C(=O)N3CCOCC3)cc2OC)ncc1C(F)(F)F`, 10.9%; in that of `Cc1[nH]c(/C=C2\C(=O)Nc3ccc(F)cc32)c(C)c1C(=O)NCCN1CCCC1`, -16.2%.
As to `COC1CC/C=C(\C)C(=O)Nc2cc(O)cc(c2)CC(C)CC(OC)C(O)C(C)/C=C(\C)C1OC(N)=O` (centres undefined), the Potency is 8.91 µM (active).
Consider `C/C(=C\Cc1c(O)c(Cl)c(C)c(C=O)c1O)CC/C=C(\C)[C@H]1CC(=O)C(C)(C)O1`, for which the “activity change, negative = cytotoxicity” value was -3.71% [at 25.3 µM].
Same read-out and setting: the figure for `CCn1c(=O)c(-c2ccc(-c3cncs3)cc2Cl)cc2cnc(Nc3ccc(N4CCN(C)CC4)cc3)nc21` is -25.9%.
Turning to `c1ccc(-c2ccc(CNc3nc(-c4ccccn4)nnc3-c3ccccc3)cc2)cc1`, the Potency was 7.08 µM (active).
Consider `COCc1c(Cl)ccc2c1CC[C@H]2c1ncc[nH]1`, for which the “activity change, negative = cytotoxicity” value is -5.82%.
Still for that read-out and setting: the figure for `CC(=O)c1c(C)cc2cccc(O)c2c1O[C@@H]1O[C@H](CO)[C@@H](O)[C@H](O)[C@H]1O` is -0.177% [at 38.5 µM]; for `COc1cc(OC)c2c(=O)[nH]c(-c3cc(C)c(OCCO)c(C)c3)nc2c1` it is -22.6%; for `C/C=C(\C)C(=O)O[C@H]1C=CC(=O)O[C@H]1/C=C/[C@@H](O)[C@H](C)O` it is -22.6%.
The same measure, in the same setting: the figure for `OC(c1ccc(-c2ccc(CN3CCN(Cc4ccncc4)CC3)cc2)c(F)c1)(C(F)(F)F)C(F)(F)F` is -2.61%; for `O=C(CCl)Nc1cccc(NC2=NS(=O)(=O)c3ccccc32)c1` it is -10.4%.
Still for that read-out and setting: in the case of `CC1CC(=O)C2=C(C1)C1OC1C1(O)C2C(=O)c2cccc(O)c2C1O` (centres undefined) it was -7.13% [at 38.5 µM]; in that of `CCn1nc(C2CCN(C(=O)CCO)CC2)nc1-c1cnc(N)c(-c2nnc(C(C)(C)C)o2)n1`, -20.2%.
In the case of `COC1CC(=O)C23C(=O)NC(Cc4c[nH]c5ccccc45)C2C(C)C2(C)OC2C3/C=C/CC(C)CC1O` (centres undefined), the “activity change, negative = cytotoxicity” value is -22.7% [at 25.3 µM].
Consider `C=C1C(=O)O[C@@H]2[C@H]3C(C)=CC(=O)C3=C(C)[C@@H](OC(=O)/C(C)=C\C)[C@H](O)[C@@H]12`, for which the “activity change, negative = cytotoxicity” value is -23% [at 38.5 µM].
As to `C=C1CC2OC(=O)C(COC)C2C(OC(=O)/C(C)=C\C)CC2(C)OC1=CC2=O` (centres undefined), the “activity change, negative = cytotoxicity” value was -20.2% [at 38.5 µM].
On the same count and under the same terms, the figure for `Cc1cc(C)c2c(c1)C(N(Cc1cc(C(F)(F)F)cc(C(F)(F)F)c1)c1nnn(C)n1)CCCN2CC1CCC(C(=O)O)CC1` (centres undefined) is 0.778%.
On to `Cc1nc2ccc(-n3ncc(C(=O)c4cc5ccccc5[nH]4)c3N)cc2[nH]1`, for which the Potency is 14.1 µM (active).
Regarding `CC(=O)O[C@@H]1[C@@H](OC(C)=O)[C@H](C)O[C@@H](O[C@H]2[C@@H]3C=CO[C@@H](O[C@@H]4O[C@H](CO)[C@@H](O)[C@H](O)[C@H]4O)[C@@H]3[C@@]3(CO)O[C@@H]23)[C@@H]1OC(=O)/C=C/c1ccccc1`, the “activity change, negative = cytotoxicity” value was 3.85% [at 25.3 µM].
On the same count and under the same terms, the figure for `O=C(NCCCn1ccnc1)c1cc(-c2ccco2)on1` is -26.1%; for `COc1ccc(C(=O)O[C@H]2C=COC=C3C=C4C(=O)N(C)C(=S)C(=O)N4[C@@H]32)cc1Oc1cc(C=O)ccc1O` it is 0.253% [at 25.3 µM]; for `C=C1C(=O)OC2/C=C(/C)C3=CC(=O)C(C)(CC(OC(=O)/C(C)=C/COC(C)=O)C12)O3` (centres undefined) it is -6.41% [at 25.3 µM].
Same read-out and setting: in the case of `C=C(C)Cn1c(SCC(=O)c2cccs2)nc2sc3c(c2c1=O)CCCC3` it was -6.1%; in that of `C=C1C(=O)O[C@@H]2/C=C(\C)CC/C=C(\C)CC[C@@H]12`, -17%; in that of `O=C(Nc1ccc(-n2nc(C(F)(F)F)cc2C(F)(F)F)cc1)c1ccncc1F`, 1.03%.
Consider `CCNC(=O)C#Cc1ccc2c(C(=Nc3ccc(CN(C)C)cc3)c3ccccc3)c(O)[nH]c2c1`, for which the Potency was 0.447 µM (active).
Take `C=C1CCC2[C@](C)(CCC[C@@]2(C)C=O)[C@H]1CC/C(C)=C/CO` (some centres undefined): the “activity change, negative = cytotoxicity” value is -9.17%.
Turning to `CC1CCCC(O)CC(=O)c2c(O)cc(O)cc2CC(=O)O1` (centres undefined), the “activity change, negative = cytotoxicity” value is -13.6% [at 38.5 µM].
For the molecule `CC(C)CCCCC(=O)N[C@@H](CO)C(=O)N[C@@H](CC(C)C)C(=O)[C@@]1(CO)CO1`, the “activity change, negative = cytotoxicity” value was -9.54%.
